# Tests used:
# Assay in all cases: DAPPL (digital affinity profiling via proximity ligation, sequencing); 10 mM Tris-HCl pH 7.5, 50 mM NaCl, 1 mM DTT, 4% glycerol, room temperature, 30 min; GST-TFs on glutathione beads, 16-mer random dsDNA library, 0.1% formaldehyde crosslink after washing; high values mean tight binding
# [1] = target: T1, FLI1 (Homo sapiens, UniProt Q01543 1-452); conditions: protein: recombinant; tags: N-terminal GST; dsDNA, one strand shown
# T1 sequence: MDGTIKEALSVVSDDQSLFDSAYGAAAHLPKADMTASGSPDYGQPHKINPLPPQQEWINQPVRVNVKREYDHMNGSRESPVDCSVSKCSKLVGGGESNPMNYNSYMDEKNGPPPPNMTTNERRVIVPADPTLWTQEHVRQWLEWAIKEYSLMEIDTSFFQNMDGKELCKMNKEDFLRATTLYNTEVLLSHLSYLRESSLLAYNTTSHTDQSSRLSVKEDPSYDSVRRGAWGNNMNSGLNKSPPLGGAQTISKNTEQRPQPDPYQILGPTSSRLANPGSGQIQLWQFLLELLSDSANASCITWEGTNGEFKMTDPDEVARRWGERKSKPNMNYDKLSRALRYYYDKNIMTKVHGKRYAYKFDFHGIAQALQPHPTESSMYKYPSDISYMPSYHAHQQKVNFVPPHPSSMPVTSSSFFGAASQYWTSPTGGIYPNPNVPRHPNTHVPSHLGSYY
# Outline: (§1)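 Sequencing on an Illumina NextSeq500 followed washing, crosslinking with 0.1% formaldehyde, proximity ligation (BsaI/T4 ligase, 1 h, 37 °C) and PCR amplification of pools that had been incubated for 30 min at room temperature with 200 nmole of a random double-stranded 16-mer DNA library in Tris/NaCl/DTT/glycerol buffer. Each pool held DNA-barcoded human transcription factors, expressed in yeast as GST fusions and captured on glutathione beads, plus a tag-only sample. Binding signal is a hexamer's read frequency for a factor divided by its frequency in the tag-only sample.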
# [2] = target: T2, ELK1 (Homo sapiens, UniProt P19419 1-428); conditions: protein: recombinant; tags: N-terminal GST; dsDNA, one strand shown
# T2 sequence: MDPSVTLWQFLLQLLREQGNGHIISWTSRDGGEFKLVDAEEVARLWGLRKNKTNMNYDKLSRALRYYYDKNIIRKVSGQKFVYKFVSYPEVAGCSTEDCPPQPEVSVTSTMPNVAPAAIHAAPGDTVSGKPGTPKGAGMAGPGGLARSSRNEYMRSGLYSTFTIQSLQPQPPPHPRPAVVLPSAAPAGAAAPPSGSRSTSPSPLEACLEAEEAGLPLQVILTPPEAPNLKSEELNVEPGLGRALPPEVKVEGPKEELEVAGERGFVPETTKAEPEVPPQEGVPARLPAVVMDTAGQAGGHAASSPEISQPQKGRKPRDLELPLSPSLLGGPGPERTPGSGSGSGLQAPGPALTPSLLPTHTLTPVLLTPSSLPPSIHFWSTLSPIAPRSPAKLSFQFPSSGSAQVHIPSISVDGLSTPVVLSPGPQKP
# Outline: as §1
# [3] = target: T3, GABPA (Homo sapiens, UniProt Q06546 1-454); conditions: protein: recombinant; tags: N-terminal GST; dsDNA, one strand shown
# T3 sequence: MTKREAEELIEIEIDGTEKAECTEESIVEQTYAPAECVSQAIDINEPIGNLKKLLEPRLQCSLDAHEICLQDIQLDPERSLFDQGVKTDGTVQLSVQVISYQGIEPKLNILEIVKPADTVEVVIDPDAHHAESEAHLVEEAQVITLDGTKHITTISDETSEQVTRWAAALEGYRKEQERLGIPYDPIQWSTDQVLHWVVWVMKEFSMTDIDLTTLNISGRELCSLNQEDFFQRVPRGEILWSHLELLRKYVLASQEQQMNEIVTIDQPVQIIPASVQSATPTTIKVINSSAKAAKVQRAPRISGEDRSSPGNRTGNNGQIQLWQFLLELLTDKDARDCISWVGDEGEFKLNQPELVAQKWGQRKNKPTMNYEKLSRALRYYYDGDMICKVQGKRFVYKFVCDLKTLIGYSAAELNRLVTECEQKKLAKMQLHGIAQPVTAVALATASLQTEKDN
# Outline: as §1
# [4] = target: T4, ERG (Homo sapiens, UniProt P11308 1-479); conditions: protein: recombinant; tags: N-terminal GST; dsDNA, one strand shown
# T4 sequence: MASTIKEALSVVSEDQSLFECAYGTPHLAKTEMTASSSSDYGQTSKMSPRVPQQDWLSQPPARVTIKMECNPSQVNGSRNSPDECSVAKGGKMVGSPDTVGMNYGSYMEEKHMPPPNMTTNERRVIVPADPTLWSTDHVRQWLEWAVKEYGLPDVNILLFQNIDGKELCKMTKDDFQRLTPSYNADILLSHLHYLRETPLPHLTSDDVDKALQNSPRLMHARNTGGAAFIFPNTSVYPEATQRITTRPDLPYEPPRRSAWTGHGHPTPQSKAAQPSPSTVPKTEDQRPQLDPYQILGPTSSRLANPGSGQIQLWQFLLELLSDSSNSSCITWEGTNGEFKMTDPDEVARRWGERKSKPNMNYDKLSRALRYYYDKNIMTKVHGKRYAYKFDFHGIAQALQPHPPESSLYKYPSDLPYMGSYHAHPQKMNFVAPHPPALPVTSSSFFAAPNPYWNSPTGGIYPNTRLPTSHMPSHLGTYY
# Outline: as §1
# [5] = target: ELF1 (Homo sapiens, UniProt P32519 1-619); conditions: protein: recombinant; tags: N-terminal GST; dsDNA, one strand shown
# Outline: as §1
# [6] = target: T5, EHF (Homo sapiens, UniProt Q9NZC4 1-300); conditions: protein: recombinant; tags: N-terminal GST; dsDNA, one strand shown
# T5 sequence: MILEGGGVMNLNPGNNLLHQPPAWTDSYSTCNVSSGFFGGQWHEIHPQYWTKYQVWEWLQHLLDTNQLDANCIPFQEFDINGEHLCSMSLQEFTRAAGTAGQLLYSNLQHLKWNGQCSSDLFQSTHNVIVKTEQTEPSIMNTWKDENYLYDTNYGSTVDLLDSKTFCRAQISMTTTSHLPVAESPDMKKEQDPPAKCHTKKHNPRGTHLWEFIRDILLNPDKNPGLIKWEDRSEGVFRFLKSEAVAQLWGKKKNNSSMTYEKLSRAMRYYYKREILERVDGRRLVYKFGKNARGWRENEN
# Outline: as §1
# [7] = target: SPI1 (Homo sapiens, UniProt P17947 1-270); conditions: protein: recombinant; tags: N-terminal GST; dsDNA, one strand shown
# Outline: as §1
# [8] = target: SPIB (Homo sapiens, UniProt Q01892 1-262); conditions: protein: recombinant; tags: N-terminal GST; dsDNA, one strand shown
# Outline: as §1
# [9] = target: T6, ELK3 (Homo sapiens, UniProt P41970 1-407); conditions: protein: recombinant; tags: N-terminal GST; dsDNA, one strand shown
# T6 sequence: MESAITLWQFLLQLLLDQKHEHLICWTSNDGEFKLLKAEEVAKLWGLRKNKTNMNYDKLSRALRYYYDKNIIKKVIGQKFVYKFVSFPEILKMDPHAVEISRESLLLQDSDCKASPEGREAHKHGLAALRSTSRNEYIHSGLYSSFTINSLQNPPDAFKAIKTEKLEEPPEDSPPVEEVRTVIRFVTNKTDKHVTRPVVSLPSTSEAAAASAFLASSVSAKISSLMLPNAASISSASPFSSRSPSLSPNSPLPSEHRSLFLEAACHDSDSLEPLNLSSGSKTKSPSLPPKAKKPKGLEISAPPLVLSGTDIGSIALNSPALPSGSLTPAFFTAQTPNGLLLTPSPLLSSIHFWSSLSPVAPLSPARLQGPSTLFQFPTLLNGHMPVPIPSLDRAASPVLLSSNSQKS
# Outline: as §1
# [10] = target: T7, FEV (Homo sapiens, UniProt Q99581 1-238); conditions: protein: recombinant; tags: N-terminal GST; dsDNA, one strand shown
# T7 sequence: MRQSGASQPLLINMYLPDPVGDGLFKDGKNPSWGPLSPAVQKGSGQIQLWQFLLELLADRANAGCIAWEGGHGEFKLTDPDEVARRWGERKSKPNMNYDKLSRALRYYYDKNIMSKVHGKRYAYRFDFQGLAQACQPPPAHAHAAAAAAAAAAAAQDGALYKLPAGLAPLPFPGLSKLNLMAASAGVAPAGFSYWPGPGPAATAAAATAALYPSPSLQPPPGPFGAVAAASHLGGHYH
# Outline: as §1
# [11] = target: ETV5 (Homo sapiens, UniProt P41161 1-510); conditions: protein: recombinant; tags: N-terminal GST; dsDNA, one strand shown
# Outline: as §1
# [12] = target: HSF1 (Homo sapiens, UniProt Q00613 1-529); conditions: protein: recombinant; tags: N-terminal GST; chain copies: 3; dsDNA, one strand shown
# Outline: as §1
# [13] = target: T8, SPIC (Homo sapiens, UniProt Q8N5J4 1-248); conditions: protein: recombinant; tags: N-terminal GST; dsDNA, one strand shown
# T8 sequence: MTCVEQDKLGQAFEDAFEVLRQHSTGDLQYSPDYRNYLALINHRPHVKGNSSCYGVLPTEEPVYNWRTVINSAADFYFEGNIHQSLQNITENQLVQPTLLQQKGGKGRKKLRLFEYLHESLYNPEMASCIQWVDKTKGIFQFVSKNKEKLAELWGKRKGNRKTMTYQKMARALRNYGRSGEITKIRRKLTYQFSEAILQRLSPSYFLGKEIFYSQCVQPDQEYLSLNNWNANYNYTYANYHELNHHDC
# Outline: as §1
# [14] = target: ELF4 (Homo sapiens, UniProt Q99607 1-663); conditions: protein: recombinant; tags: N-terminal GST; dsDNA, one strand shown
# Outline: as §1
# [15] = target: T9, ELK4 (Homo sapiens, UniProt P28324-2 1-405); conditions: protein: recombinant; tags: N-terminal GST; dsDNA, one strand shown
# T9 sequence: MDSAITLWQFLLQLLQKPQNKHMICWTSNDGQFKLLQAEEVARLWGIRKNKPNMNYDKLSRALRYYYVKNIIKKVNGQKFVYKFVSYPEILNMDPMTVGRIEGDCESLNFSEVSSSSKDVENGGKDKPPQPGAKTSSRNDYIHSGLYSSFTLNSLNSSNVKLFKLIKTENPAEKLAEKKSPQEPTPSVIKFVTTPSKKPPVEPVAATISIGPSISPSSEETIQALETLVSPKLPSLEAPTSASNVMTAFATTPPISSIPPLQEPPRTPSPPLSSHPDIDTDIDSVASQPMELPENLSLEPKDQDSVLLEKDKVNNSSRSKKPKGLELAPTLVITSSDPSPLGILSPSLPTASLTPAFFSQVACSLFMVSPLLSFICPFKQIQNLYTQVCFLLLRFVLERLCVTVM
# Outline: as §1
# [16] = target: T10, ETV2 (Homo sapiens, UniProt O00321 1-342); conditions: protein: recombinant; tags: N-terminal GST; dsDNA, one strand shown
# T10 sequence: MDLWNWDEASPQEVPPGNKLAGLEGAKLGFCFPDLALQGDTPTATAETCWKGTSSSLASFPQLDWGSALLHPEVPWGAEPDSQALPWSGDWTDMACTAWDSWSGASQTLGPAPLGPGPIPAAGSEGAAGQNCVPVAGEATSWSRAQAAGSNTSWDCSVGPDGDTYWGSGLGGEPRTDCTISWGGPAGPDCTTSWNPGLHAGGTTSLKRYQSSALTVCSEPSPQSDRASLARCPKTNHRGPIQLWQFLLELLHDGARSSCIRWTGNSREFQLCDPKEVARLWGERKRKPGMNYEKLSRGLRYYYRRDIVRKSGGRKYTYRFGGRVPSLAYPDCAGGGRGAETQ
# Outline: as §1
# [17] = target: T11, ELF3 (Homo sapiens, UniProt P78545 1-371); conditions: protein: recombinant; tags: N-terminal GST; dsDNA, one strand shown
# T11 sequence: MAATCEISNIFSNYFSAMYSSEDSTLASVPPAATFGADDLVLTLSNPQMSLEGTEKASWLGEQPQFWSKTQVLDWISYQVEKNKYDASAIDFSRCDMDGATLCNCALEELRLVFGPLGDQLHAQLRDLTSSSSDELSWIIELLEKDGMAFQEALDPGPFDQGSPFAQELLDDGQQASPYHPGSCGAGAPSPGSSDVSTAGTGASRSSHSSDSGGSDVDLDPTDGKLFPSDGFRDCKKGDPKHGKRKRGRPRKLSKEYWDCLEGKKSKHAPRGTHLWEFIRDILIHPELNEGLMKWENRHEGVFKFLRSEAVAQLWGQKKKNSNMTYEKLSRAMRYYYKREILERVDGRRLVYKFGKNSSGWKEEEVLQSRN
# Outline: as §1
# [18] = target: CRX (Homo sapiens, UniProt O43186 1-299); conditions: protein: recombinant; tags: N-terminal GST; dsDNA, one strand shown
# Outline: as §1
# [19] = target: ETV1 (Homo sapiens, UniProt P50549 1-477); conditions: protein: recombinant; tags: N-terminal GST; dsDNA, one strand shown
# Outline: as §1
# Chain of HSF1 (Q00613 whole entry): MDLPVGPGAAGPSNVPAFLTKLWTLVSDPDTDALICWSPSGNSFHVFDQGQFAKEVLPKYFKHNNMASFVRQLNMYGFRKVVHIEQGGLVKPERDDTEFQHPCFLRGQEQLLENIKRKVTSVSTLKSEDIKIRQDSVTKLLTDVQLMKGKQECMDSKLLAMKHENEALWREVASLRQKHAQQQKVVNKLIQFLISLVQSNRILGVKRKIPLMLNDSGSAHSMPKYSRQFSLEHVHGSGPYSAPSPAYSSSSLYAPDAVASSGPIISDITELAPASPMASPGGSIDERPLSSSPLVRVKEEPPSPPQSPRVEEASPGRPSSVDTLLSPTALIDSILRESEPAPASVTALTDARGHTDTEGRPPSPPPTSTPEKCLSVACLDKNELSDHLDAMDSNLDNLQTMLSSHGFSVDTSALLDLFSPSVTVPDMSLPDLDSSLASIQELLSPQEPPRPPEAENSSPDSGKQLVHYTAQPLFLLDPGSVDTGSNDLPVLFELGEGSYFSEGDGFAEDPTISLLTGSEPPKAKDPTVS
# Chain of ETV1 (P50549 whole entry): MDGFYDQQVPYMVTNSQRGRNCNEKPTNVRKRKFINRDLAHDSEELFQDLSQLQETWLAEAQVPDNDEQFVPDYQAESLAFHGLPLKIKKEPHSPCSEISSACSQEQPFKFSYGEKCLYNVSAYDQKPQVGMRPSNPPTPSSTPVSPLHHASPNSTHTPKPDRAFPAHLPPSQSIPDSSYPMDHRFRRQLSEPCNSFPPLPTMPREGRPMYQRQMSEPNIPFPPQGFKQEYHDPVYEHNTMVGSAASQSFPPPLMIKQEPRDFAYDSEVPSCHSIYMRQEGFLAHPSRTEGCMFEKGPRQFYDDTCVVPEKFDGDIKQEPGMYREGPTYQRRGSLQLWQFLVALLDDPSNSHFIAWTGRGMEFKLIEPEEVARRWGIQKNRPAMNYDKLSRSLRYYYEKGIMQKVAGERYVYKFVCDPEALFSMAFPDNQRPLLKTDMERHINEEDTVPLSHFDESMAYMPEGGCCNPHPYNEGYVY
# Chain of ELF1 (P32519 whole entry): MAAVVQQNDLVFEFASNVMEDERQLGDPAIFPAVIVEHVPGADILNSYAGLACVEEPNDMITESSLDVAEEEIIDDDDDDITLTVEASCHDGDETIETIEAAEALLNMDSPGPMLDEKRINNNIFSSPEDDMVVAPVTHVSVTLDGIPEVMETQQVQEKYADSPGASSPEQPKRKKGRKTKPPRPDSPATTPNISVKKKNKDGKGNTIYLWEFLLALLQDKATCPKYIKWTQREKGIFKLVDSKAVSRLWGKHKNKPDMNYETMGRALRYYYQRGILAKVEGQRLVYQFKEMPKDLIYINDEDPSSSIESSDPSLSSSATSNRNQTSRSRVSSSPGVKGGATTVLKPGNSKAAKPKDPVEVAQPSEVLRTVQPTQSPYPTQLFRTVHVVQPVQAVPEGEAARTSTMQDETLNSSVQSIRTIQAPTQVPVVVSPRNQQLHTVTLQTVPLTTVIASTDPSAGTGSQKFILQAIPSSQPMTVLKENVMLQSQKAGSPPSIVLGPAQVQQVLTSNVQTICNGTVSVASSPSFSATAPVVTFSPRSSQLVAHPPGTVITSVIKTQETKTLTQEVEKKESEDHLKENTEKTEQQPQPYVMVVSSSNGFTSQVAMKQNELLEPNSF
# Chain of ELF4 (Q99607 whole entry): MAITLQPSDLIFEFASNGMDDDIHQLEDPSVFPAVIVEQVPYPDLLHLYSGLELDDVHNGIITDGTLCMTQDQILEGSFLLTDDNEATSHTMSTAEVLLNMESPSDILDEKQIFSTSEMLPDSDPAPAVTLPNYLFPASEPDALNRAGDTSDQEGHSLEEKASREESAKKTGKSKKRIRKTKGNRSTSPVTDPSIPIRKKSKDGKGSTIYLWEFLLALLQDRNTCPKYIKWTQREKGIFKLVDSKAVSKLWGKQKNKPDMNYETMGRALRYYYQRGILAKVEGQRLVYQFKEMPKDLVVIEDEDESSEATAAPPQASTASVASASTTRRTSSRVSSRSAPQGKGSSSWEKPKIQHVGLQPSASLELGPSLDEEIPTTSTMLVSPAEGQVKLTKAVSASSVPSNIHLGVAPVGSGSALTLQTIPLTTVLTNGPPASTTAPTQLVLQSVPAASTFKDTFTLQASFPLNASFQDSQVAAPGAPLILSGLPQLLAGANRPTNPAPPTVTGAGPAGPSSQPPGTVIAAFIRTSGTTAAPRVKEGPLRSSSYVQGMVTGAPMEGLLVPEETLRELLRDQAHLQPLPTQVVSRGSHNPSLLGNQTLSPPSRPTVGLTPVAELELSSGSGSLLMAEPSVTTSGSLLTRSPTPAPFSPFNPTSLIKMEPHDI
# Chain of ETV5 (P41161 whole entry): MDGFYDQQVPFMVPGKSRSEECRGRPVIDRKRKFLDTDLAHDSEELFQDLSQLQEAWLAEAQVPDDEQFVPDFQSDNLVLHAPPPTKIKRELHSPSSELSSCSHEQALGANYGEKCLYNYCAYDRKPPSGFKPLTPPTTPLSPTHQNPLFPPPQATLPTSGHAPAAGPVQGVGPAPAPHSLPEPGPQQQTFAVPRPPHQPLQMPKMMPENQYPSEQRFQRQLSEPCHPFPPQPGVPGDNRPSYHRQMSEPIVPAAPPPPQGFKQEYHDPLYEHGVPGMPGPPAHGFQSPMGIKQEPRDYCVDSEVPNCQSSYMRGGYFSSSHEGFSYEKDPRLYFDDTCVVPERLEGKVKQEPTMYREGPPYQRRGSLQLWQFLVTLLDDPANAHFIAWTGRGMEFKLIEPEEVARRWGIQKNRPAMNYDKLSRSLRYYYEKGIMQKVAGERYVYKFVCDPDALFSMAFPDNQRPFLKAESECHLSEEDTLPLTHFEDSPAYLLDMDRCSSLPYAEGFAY
# Chain of CRX (O43186 whole entry): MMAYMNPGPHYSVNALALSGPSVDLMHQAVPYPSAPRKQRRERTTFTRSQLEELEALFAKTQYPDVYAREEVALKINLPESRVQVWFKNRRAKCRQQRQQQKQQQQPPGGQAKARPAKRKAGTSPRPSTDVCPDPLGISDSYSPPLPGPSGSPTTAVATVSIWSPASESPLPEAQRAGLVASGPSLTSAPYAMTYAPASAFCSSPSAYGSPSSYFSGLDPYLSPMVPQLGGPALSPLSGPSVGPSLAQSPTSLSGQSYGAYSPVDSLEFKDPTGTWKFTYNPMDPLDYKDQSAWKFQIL
# Chain of SPIB (Q01892 whole entry): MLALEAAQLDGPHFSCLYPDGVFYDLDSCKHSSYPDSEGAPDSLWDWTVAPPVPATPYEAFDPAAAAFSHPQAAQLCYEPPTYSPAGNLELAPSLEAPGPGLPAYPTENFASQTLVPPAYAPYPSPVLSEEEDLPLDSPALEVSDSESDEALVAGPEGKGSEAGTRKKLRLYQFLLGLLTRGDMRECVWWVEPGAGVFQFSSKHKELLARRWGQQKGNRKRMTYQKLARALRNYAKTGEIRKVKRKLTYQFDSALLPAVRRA
sequence,measurement,setting,value
TCCTAA,binding signal,[1],"1.63 fold enrichment (6-mer frequency, TF over GST control)"
same,binding signal,[2],"1.34 fold enrichment (6-mer frequency, TF over GST control)"
same,binding signal,[3],"1.41 fold enrichment (6-mer frequency, TF over GST control)"
same,binding signal,[4],"1.58 fold enrichment (6-mer frequency, TF over GST control)"
same,binding signal,[5],"1.49 fold enrichment (6-mer frequency, TF over GST control)"
same,binding signal,[6],"1.27 fold enrichment (6-mer frequency, TF over GST control)"
same,binding signal,[7],"1.43 fold enrichment (6-mer frequency, TF over GST control)"
same,binding signal,[8],"1.49 fold enrichment (6-mer frequency, TF over GST control)"
same,binding signal,[9],"1.43 fold enrichment (6-mer frequency, TF over GST control)"
same,binding signal,[10],"1.41 fold enrichment (6-mer frequency, TF over GST control)"
same,binding signal,[11],"1.4 fold enrichment (6-mer frequency, TF over GST control)"
same,binding signal,[12],"1.66 fold enrichment (6-mer frequency, TF over GST control)"
same,binding signal,[13],"1.38 fold enrichment (6-mer frequency, TF over GST control)"
same,binding signal,[14],"1.44 fold enrichment (6-mer frequency, TF over GST control)"
same,binding signal,[15],"1.39 fold enrichment (6-mer frequency, TF over GST control)"
same,binding signal,[16],"1.47 fold enrichment (6-mer frequency, TF over GST control)"
same,binding signal,[17],"1.57 fold enrichment (6-mer frequency, TF over GST control)"
same,binding signal,[18],"2.09 fold enrichment (6-mer frequency, TF over GST control)"
same,binding signal,[19],"1.32 fold enrichment (6-mer frequency, TF over GST control)"
